The values that follow come from PubChem BioAssay AID1035475 (Broad Institute, 2014).

This experiment is described as follows: inhibitors of fibronectin matrix deposition, dose response, AH1F cells, Alexa488-FN fluorescence, cherry-picks (AID 1035475).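 Further: AH1F fibroblasts incorporating labeled fibronectin into their extracellular matrix.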

Entries with a potency or affinity are not part of this list. Results filed as inconclusive are left out. Active and inactive are the calls of the source.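 How the source made its calls: active means fluorescent signal drops by 40% or more, counted as a hit; inconclusive means no clear call, values can overlap the other calls; inactive means the rest, including any activity in the opposite direction.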

With `O=C(Nc1ccccc1F)N1C[C@@H]2[C@H](c3ccccc31)[C@H](CO)N2C(=O)C1CC1`, the result was inactive.

As to `CCCCNC(=O)Nc1nc2ccc(CC)cc2s1`, the result was inactive.

Take `CC(C)Cc1nnc(NC(=O)CSc2nc(N)cc(=O)[nH]2)s1`: the compound was called inactive.

Take `C[C@H]1CN([C@@H](C)CO)C(=O)c2cc(-c3ccccc3)cnc2O[C@H]1CN(C)C(=O)c1cccc(F)c1`: the compound was classed as inactive.

For the compound `C[C@H](CO)N1C[C@H](C)[C@@H](CN(C)C(=O)c2cccc(F)c2)Oc2ncc(-c3ccccc3)cc2C1=O`, the compound was called inactive.

Consider `N#C[C@H]1[C@@H](c2ccccc2C2=CCCCC2)[C@H](CO)N1S(=O)(=O)c1ccccc1`, for which the result was inactive.

Take `COCC(=O)Nc1ccc2c(c1)C(=O)N(C)[C@H]1CC[C@H](CC(=O)NCc3ccccc3Cl)O[C@@H]1CO2`: the compound was called inactive.

In the case of `CCCc1cc(C(=O)OC)c(NC(=O)CCC(=O)O)s1`, the outcome was inactive.

Regarding `O=C(CC1Nc2ccccc2NC1=O)Nc1ccc2c(c1)OCO2` (stereo not drawn), the compound was classed as inactive.

With `CSc1ccccc1C(=O)C1CCCN(C(=O)CCc2cccnc2)C1` (stereo not drawn), the call was inactive.

Turning to `Fc1cnc(N2CCN(c3ccccc3)CC2)nc1N1CCN(c2ccccc2)CC1`, the outcome was inactive.

For the compound `CN1c2ccc(-c3ccccc3)cc2[C@@H]2[C@@H](CCN2C(=O)CN2CCOCC2)[C@H]1CO`, the outcome was inactive.

On to `C[C@H]1CN([C@@H](C)CO)C(=O)c2cccc(NC(=O)Nc3ccc(C(F)(F)F)cc3)c2O[C@@H]1CN(C)C(=O)Nc1cccc2ccccc12`, for which the compound was called inactive.

Consider `C[C@@H]1CN([C@@H](C)CO)C(=O)c2cc(-c3ccncc3)cnc2O[C@@H]1CN(C)C(=O)Cc1cccnc1`, for which the call was inactive.

Regarding `COc1cccc(CNC(=O)CCc2nnc3ccc(NCCCN4CCCC4=O)nn23)c1`, the outcome was inactive.

Turning to `C[C@H](O)C#Cc1ccc2c(c1)O[C@H](CN(C)C)[C@@H](C)CN([C@H](C)CO)S2(=O)=O`, the compound was called inactive.

As for `O=C(c1cccnc1)N1C[C@@H]2[C@H](c3ccccc31)[C@H](CO)N2CC1CCCC1`, the call was inactive.

Turning to `O=C(Nc1ccccc1F)N1C[C@@H]2[C@H](c3ccccc31)[C@H](CO)N2C(=O)C1CCOCC1`, the outcome was inactive.

Take `Cc1ccn2cc(-c3ccc(NC(=O)c4ccco4)cc3)nc2c1`: the call was inactive.

Regarding `C[C@@H]1CN([C@@H](C)CO)C(=O)c2cc(-c3ccccc3)cnc2O[C@@H]1CN(C)Cc1ccccc1`, the compound was called inactive.

As to `Cn1cnc(S(=O)(=O)N2CCN(c3ccccc3)CC2)c1`, the compound was classed as inactive.

Regarding `CO[C@@H]1CN(C)C(=O)c2cc(NC(=O)Nc3cc(Cl)cc(Cl)c3)ccc2OC[C@@H](C)NC[C@@H]1C`, the outcome was inactive.

In the case of `COCC(C)n1c(SCc2nc(N)nc(Nc3ccccc3C)n2)nc2ccccc2c1=O` (stereo not drawn), the compound was called inactive.

With `COC(=O)c1c(NC(=O)CN2CCN(c3ccccc3Cl)CC2)sc(C)c1C`, the result was inactive.

In the case of `CC(C)C(=O)Nc1ccc2c(c1)C(=O)N(C)[C@@H]1CC[C@H](CC(=O)O)O[C@@H]1CO2`, the compound was classed as inactive.

For `CO[C@@H]1CN(C)C(=O)c2cc(NC(=O)Nc3ccc(Cl)c(Cl)c3)ccc2OC[C@H](C)NC[C@@H]1C`, the result was inactive.

In the case of `Cc1cc(C)c(S(=O)(=O)Nn2cnnc2)c(C)c1`, the outcome was inactive.

As to `Nc1c(C(=O)NCc2ccco2)nnn1Cc1ccccc1`, the compound was called inactive.
